Activity calls are given as the source filed them.
Assays:
[1] = test system: Wnt5a (protein binding on small-molecule microarray); assay: Wnt5a binders on small-molecule microarray, primary screen, biophysical, 635/667 nm fluorescence (AID 1142); settings: 635 nm fluorescence, higher = more signal;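 note: fluorescence read at 667 nm with signal to noise per printed feature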
[2] = cell viability in Huh7 cells, primary screen, cytotoxicity control for HCV replication inhibitor project, CellTiter-Glo luminescence, basal, 48 h (AID 1143); settings: Huh7 HCV replicon, higher = more signal, called active from +8 up or from −8 down;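 note: Huh7 hepatoma cells carrying a hepatitis C replication reporter with no stimulus; test concentration not given here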
[3] = CREB reporter modulators without forskolin, primary screen, cell-based, PC12, CRE-LacZ reporter, unstimulated (AID 1145); settings: no forskolin, luminescence, 4.5 h, higher = more signal, called active from +8 up or from −8 down
[4] = CREB reporter modulators under forskolin, primary screen, cell-based, PC12, CRE-LacZ reporter, forskolin-stimulated (AID 1146); settings: luminescence, 4.5 h, higher = more signal, called active from +8 up or from −8 down;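 note: PC12 cells with 6xCRE LacZ reporter stimulated by forskolin 10 µM; beta-galactosidase reporter signal reflecting CREB driven transcription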
[5] = target: Streptavidin (Streptomyces avidinii) (UniProt P22629); assay: streptavidin binders on small-molecule microarray, primary screen, artefact control for SMM compound annotation, biophysical, 635/667 nm fluorescence (AID 1147); settings: streptavidin binding, higher = more signal;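 note: signal reflects streptavidin binding to arrayed compounds as a control protein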
[6] = small-molecule binders of probe aInhba, primary screen, biochemical, small-molecule microarray, 635/667 nm fluorescence (AID 1148); settings: higher = more signal;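 note: score merges 667nm spot fluorescence with signal-to-noise for antibody binding to printed compounds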
Torsin-1A (Homo sapiens) [7] = target: Torsin-1A (Homo sapiens) (UniProt O14656); assay: torsin A binders from cell lysate, primary screen, small-molecule microarray, wild-type, 635/667 nm (AID 1149); settings: COS7 hTOR1A-WT lysate, 635 nm fluorescence, higher = more signal
Torsin-1A (Homo sapiens) [8] = target: Torsin-1A (Homo sapiens) (UniProt O14656); assay: small-molecule binders of mutant TOR1A in lysate, primary screen, cell lysate, small-molecule microarray, COS7 lysate, 635/667 nm fluorescence (AID 1150); settings: COS7 hTOR1A mutant lysate, 635 nm fluorescence, higher = more signal;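 note: score pools 667 nm emission and signal to noise measuring lysate protein binding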
[9] = test system: Sonic hedgehog protein (Shh); assay: small-molecule binders of Shh protein, primary screen, biochemical, small-molecule microarray, 635/667 nm fluorescence (AID 1151); settings: small-molecule microarray binding, 635 nm fluorescence; higher = more signal;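 note: Shh protein binding to compounds spotted on small-molecule microarray slides; score combines spot fluorescence intensity with signal-to-noise across triplicate slides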
[10] = E. coli DRC41 culture turbidity changes, primary screen, E. coli filamentation inducer project, strain DRC41, OD650, 48 h (AID 1152);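 note: E. coli MC1000 strain DRC41 lacking acrAB efflux pump and sulA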; settings: E. coli DRC41 (acrAB sulA), higher = more signal, called active from +8 up or from −8 down
[11] = small-molecule binders of probe aLefty1, primary screen, biochemical, small-molecule microarray, 635/667 nm fluorescence (AID 1153); settings: higher = more signal;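 note: score merges spot fluorescence with signal-to-noise ratio from the scanned slide images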
[12] = PSAC antagonists in infected red cells, primary screen, cell-based, P. falciparum Indochina, OD700, 1 h (AID 1154); settings: P. falciparum Indochina infected RBC osmotic lysis, higher = more signal, called active from +8 up or from −8 down
[13] = PSAC antagonists in infected red cells, primary screen, cell-based, P. falciparum Indochina, OD700, 2 h (AID 1155);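 note: lysis reports solute entry through the parasite surface anion channel PSAC; channel blockers reduce lysis of infected cells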; settings: P. falciparum Indochina infected erythrocytes, osmotic lysis OD700; higher = more signal, called active from +8 up or from −8 down
[14] = osmotic lysis modulators in infected erythrocytes, primary screen, PSAC antagonist project, cell-based, P. falciparum Indochina, OD700, 3 h (AID 1156); settings: higher = more signal, called active from +8 up or from −8 down
[15] = PSAC antagonists in infected red cells, primary screen, cell-based, P. falciparum Indochina, OD700, 18 h (AID 1157); settings: P. falciparum Indochina infected erythrocytes, osmotic lysis OD700, 18 h; higher = more signal, called active from +8 up or from −8 down
[16] = modulators of S6 phosphorylation in cells, primary screen, cell-based, A549, cytoblot, luminescence, serum-stimulated (AID 1158); settings: A549 phospho-S6 cytoblot, 5 h, higher = more signal;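 note: serum-stimulated A549 lung adenocarcinoma cells; signal is phosphorylated S6 detected by cytoblot immunostaining with HRP secondary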
[17] = target: NADPH oxidase 2 (Homo sapiens) (UniProt P04839); assay: NOX2-dependent H2O2 signal modulators, primary screen, NOX inhibitor project, cell-based, HEK293-NOX2, PMA-stimulated, Amplex Red fluorescence (AID 1159); settings: 45 min, higher = more signal, called active from +8 up or from −8 down; note: test concentration not given here
[18] = target: NADPH oxidase 4 (Homo sapiens) (UniProt Q9NPH5); assay: NOX4-dependent H2O2 signal modulators, primary screen, NOX inhibitor project, cell-based, HEK293-NOX4, tetracycline-induced, Amplex Red fluorescence (AID 1160); settings: 45 min, higher = more signal, called active from +8 up or from −8 down
[19] = target: NADPH oxidase 5 (Homo sapiens) (UniProt Q96PH1); assay: NOX5-dependent H2O2 signal modulators, primary screen, NOX inhibitor project, cell-based, HEK293-NOX5, Amplex Red fluorescence (AID 1161); settings: HEK293-NOX5, ionomycin, 45 min, higher = more signal
[20] = A549 cell viability effects, profiling panel, calcein-AM fluorescence, 48 h, basal (AID 1162); settings: higher = more signal; note: test concentration not given here

Streptavidin (Streptomyces avidinii), sequence (P22629 whole entry, looked up): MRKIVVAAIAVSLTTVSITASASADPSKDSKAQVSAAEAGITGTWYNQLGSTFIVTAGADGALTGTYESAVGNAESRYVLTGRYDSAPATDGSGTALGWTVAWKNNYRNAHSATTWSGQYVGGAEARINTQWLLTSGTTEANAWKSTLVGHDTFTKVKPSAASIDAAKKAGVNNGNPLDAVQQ
NADPH oxidase 5 (Homo sapiens), sequence (Q96PH1 whole entry, looked up): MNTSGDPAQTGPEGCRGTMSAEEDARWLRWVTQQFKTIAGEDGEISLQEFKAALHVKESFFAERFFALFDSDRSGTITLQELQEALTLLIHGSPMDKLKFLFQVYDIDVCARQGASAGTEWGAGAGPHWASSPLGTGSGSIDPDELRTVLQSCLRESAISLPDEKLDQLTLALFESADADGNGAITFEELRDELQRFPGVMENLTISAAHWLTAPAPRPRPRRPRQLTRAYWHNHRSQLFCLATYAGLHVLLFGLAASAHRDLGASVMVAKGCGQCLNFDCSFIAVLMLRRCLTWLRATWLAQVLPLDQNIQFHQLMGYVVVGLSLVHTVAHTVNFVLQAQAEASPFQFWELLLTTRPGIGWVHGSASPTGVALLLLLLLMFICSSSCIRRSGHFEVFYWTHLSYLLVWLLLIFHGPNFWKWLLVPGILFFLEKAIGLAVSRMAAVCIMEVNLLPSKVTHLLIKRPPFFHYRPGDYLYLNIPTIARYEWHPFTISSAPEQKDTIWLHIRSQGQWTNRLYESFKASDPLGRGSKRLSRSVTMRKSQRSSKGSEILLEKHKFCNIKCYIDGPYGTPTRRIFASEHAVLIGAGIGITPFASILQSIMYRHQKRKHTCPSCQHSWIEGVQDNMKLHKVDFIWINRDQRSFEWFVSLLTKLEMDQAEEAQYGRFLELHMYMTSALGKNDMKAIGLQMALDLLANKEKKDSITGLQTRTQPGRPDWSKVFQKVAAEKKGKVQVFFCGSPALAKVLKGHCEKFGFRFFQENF
Torsin-1A (Homo sapiens), sequence (O14656 whole entry, looked up): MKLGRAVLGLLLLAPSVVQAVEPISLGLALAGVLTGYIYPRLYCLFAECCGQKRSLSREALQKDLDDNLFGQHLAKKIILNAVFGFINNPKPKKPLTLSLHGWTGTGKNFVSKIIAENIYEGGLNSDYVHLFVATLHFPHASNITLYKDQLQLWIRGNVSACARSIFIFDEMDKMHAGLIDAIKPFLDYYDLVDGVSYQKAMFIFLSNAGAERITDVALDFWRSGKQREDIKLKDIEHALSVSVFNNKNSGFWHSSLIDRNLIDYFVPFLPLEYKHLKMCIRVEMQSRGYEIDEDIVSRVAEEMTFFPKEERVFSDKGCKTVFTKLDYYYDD
NADPH oxidase 4 (Homo sapiens), sequence (Q9NPH5 whole entry, looked up): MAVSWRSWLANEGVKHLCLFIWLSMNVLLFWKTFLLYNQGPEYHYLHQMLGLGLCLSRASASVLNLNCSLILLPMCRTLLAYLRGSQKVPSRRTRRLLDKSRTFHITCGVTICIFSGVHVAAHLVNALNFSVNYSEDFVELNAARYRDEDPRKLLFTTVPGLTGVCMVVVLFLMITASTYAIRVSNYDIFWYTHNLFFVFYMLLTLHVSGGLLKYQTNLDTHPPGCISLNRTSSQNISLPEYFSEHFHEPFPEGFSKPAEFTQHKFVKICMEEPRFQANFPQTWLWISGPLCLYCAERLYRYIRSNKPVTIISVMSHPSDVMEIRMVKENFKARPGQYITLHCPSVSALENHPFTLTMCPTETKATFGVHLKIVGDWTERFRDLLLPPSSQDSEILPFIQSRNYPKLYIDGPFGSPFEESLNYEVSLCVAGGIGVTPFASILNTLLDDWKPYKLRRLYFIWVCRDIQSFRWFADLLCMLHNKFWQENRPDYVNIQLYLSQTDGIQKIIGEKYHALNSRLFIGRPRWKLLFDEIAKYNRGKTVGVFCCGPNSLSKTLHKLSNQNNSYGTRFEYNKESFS
NADPH oxidase 2 (Homo sapiens), sequence (P04839 whole entry, looked up): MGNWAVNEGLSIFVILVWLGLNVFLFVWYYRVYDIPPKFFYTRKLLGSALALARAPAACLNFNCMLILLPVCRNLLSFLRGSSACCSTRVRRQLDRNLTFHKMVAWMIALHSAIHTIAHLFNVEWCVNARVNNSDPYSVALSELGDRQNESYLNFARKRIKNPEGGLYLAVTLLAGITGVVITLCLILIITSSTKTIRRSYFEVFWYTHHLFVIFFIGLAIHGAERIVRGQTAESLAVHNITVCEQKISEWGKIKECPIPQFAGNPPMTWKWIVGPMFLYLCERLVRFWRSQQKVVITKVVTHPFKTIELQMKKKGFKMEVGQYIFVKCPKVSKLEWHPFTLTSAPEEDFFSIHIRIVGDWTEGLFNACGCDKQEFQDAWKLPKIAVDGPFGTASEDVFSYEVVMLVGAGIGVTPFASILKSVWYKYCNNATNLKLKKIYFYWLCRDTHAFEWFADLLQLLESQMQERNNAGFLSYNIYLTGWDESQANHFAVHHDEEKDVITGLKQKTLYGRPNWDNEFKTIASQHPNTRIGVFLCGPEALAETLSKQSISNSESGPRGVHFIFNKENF

Row | SMILES | composite z-score [1] | z-score [2] | z-score [3] | z-score [4] | composite z-score [5] | composite z-score [6] | composite z-score (Torsin-1A (Homo sapiens) [7]) | composite z-score (Torsin-1A (Homo sapiens) [8]) | composite z-score [9] | z-score [10] | composite z-score [11] | z-score [12] | z-score [13] | z-score [14] | z-score [15] | z-score [16] | z-score [17] | z-score [18] | z-score [19] | z-score [20]
1 | CC(C)(C)OC(=O)CC[C@]1(C(=O)NCc2ccccc2)COC(c2ccc(OCCCO)cc2)=N1 | 0.433 | -1.47 (inactive) | 1.7 (inactive) | -1.32 (inactive) | 0.74 | -0.0308 | -0.208 | 1.11 | -0.743 | 2.02 (inactive) | 0.0738 | 18.7 (active) | 1.92 (inactive) | 1.99 (inactive) | -1.39 (inactive) | 0.719 | 0.117 (inactive) | 0.804 (inactive) | -1.01 | 0.661
2 | C[N+](C)(C)CCCC[C@@H]1NC(=O)[C@H]2C[C@@H](C(=O)NCCCCCN)[C@@H](c3cccc(OCCO)c3)N2C1=O | 0.165 | -1.18 (inactive) | 0.0124 (inactive) | -1 (inactive) | 1.04 | 0.147 | 0.918 | 1.7 | -0.197 | 2.36 (inactive) | 0.857 | 1.76 (inactive) | 0.858 (inactive) | -1.26 (inactive) | 0.57 (inactive) | -0.0325 | 1.03 (inactive) | -0.833 (inactive) | 2.24 | -0.013
3 | COC(=O)c1c2oc(c1C(=O)OC)C(=O)N[C@@H](C(C)C)Cn1nncc1C1(CCCCC1)NC(=O)N[C@H](CO)CC2 | -0.0906 | -0.475 (inactive) | 1.44 (inactive) | -0.575 (inactive) | 0.235 | -0.195 | 0.217 | -0.422 | -0.0256 | 3.17 (inactive) | -0.235 | 1.05 (inactive) | 1.49 (inactive) | 0.168 (inactive) | 1.41 (inactive) | 0.651 | 0.234 (inactive) | 0.991 (inactive) | -0.162 | 2.55
4 | CCCCCN1CC=CC23O[C@@H]4/C=C\CCC(C)OC(=O)C4[C@H]2C(=O)N(CCO)[C@@H]3C1=O (stereo not given in full) | -0.376 | -0.989 (inactive) | 1.02 (inactive) | -1.06 (inactive) | -0.877 | -0.233 | 0.615 | 0.816 | -0.542 | 2.08 (inactive) | -0.147 | 2.04 (inactive) | 0.402 (inactive) | 0.944 (inactive) | 0.0613 (inactive) | 0.0564 | 1.88 (inactive) | -0.354 (inactive) | 2.5 | 0.414
5 | O=C1c2ccccc2[C@@]2(Cc3ccccc3N(CC(F)(F)F)C2=O)[C@H](c2ccc(CO)cc2)N1Cc1ccccc1C(F)(F)F | -0.388 | -1.02 (inactive) | -0.556 (inactive) | -1.56 (inactive) | -1.04 | -0.224 | -1.41 | -0.322 | -0.643 | 1.43 (inactive) | -0.23 | 0.0937 (inactive) | -0.926 (inactive) | 0.593 (inactive) | -1.39 (inactive) | 0.936 | 0.0968 (inactive) | 0.396 (inactive) | 1.09 | 1.73
6 | COCCOC(=O)N1C(=O)[C@@]2(c3cc(C#CC4(O)CCCCCC4)ccc31)[C@H](c1ccc(O)cc1)N1[C@H](c3ccccc3)[C@H](c3ccccc3)OC(=O)[C@H]1[C@@H]2C(N)=O | 0.496 | -2.03 (inactive) | -0.168 (inactive) | -0.304 (inactive) | 0.629 | 0.101 | 0.0241 | 0.497 | 1.22 | 1.91 (inactive) | 0.181 | 1.14 (inactive) | -1.24 (inactive) | -1.54 (inactive) | -2.13 (inactive) | 0.736 | 1.97 (inactive) | 0.751 (inactive) | 1.29 | 0.0692
7 | O=C1N(CCS(=O)(=O)c2ccccc2)Cc2ccccc2[C@@H]2OC(c3ccc(OCCCO)cc3)=N[C@]12Cc1ccccc1 | 1.14 | -3.69 (inactive) | 0.927 (inactive) | -1.09 (inactive) | 1.66 | 0.243 | 0.612 | 0.29 | 1.96 | 0.218 (inactive) | 0.327 | 27.7 (active) | 18.5 (active) | 3.32 (inactive) | 2.53 (inactive) | 0.503 | -3.23 (inactive) | -0.195 (inactive) | 1.01 | -1.08
8 | CCCNC(=O)[C@@H]1c2ccccc2C(=O)N(Cc2cc(C(F)(F)F)cc(C(F)(F)F)c2)[C@H]1c1ccc(CO)cc1 | 0.311 | -2.67 (inactive) | 0.649 (inactive) | -1.13 (inactive) | -0.555 | -0.157 | -0.0027 | 0.19 | 1 | 1.63 (inactive) | 0.233 | 3.17 (inactive) | 1.07 (inactive) | -0.631 (inactive) | 0.77 (inactive) | 0.488 | 0.602 (inactive) | -0.772 (inactive) | 0.69 | 1.16

Reference: PubChem BioAssay
